HIV RNase H inh-1 – inhibitors of HIV-1 reverse transcriptase RNase H; P04585; RT-RNase H RNA/DNA duplex cleavage, fluorescence; inhibition, % at 10 µM; hit rate 1.9% among 65,000; AID 565; in the data active means inhibition above about 50%
HIV RNase H inh-2 – confirmation of HIV-1 reverse transcriptase RNase H inhibitors; shares compounds with HIV RNase H inh-1; Recombinant RT RNase H, fluorescent RNA/DNA duplex cleavage; inhibition, % at 10 µM; hit rate 39% among 1,000; AID 651; in the data active means inhibition above about 48%
Large screens that a line does not name were inactive (follow-up assays come after a bar, where shown). This is one part of a sample in which hits are shown more often than they occur.

Nc1ccc(-c2nc3ccc(N)cc3o2)cc1	none
CCOC(=O)C1CCCN(C(=O)CNC(=O)Cn2ccc3ccccc3c2=O)C1 (centres undefined)	none
CCOC(=O)N1CCC(N2Cc3cccc(C(=O)NCc4ccc(OC)cc4)c3C2=O)CC1	HIV RNase H inh-1 73 | HIV RNase H inh-2 inactive
Cc1ccc(C)n1-c1cccc(N)c1	none
COc1cccc(C2C3CN(C)CC=C3C(C#N)=C(N)C2(C#N)C#N)c1OC (centres undefined)	none
C=CCN=C(NC#N)SCC(=O)c1cccc(OC)c1	none
COc1ccc(CC(NC(C)=O)C(=O)N2CCN(C(=O)Nc3ccc(Cl)cc3)CC2)cc1OC (centres undefined)	none
Cc1nc(SCC(=O)N2CCN(c3ccccc3)CC2)c2c(=O)n(C)c(=O)n(C)c2n1	none
Cc1ccc(C(=O)C2COC(=O)C2)cc1 (centres undefined)	none
Cc1ccc(C(=O)N2CCN(c3ccc(Cl)cc3)CC2)cc1	none
Cc1ccc2nc(NC(=O)CSc3nc4c(c(=O)n3C)SC(C)C4)sc2c1 (centres undefined)	HIV RNase H inh-1 79 | HIV RNase H inh-2 inactive
Cc1cc(C(=O)Nc2sc(C)c(C)c2C#N)no1	none
COc1ccc(-c2cc(=O)n(-c3nc4ccccc4[nH]3)[nH]2)cc1	none
Cc1ccc(-n2ncc3c(=O)n(CC(=O)NCC4CCCO4)cnc32)cc1 (centres undefined)	none
CCOC(=O)N1CCC(N2Cc3cccc(C(=O)NCc4ccc5c(c4)OCO5)c3C2=O)CC1	none
Cc1ccccc1Cn1c(=N)n(CC(=O)c2ccco2)c2ccccc21	none
Cc1c(C(=O)N2CCCc3ccccc32)oc2ccc(S(=O)(=O)N3CCOCC3)cc12	none
CCOC(=O)NC1(NC2CCCCC2)Oc2ccccc2O1	none
COc1ccc(-n2nnnc2SCC(N)=O)cc1	none
CCn1c(SCC(=O)c2cc(C)n(CC3CCCO3)c2C)nc2ccccc21 (centres undefined)	none
CC(=O)Nc1cccc(NC(=O)C2CCCN2C(=O)Nc2ccccc2C)c1 (centres undefined)	none
O=C1CC(N2CCN(Cc3ccccc3)CC2)C(=O)N1c1ccccc1 (centres undefined)	none
CC1=CCC2C(=O)N(c3nc(C)cc(C)n3)C(=O)C2C1 (centres undefined)	none
CCOC(=O)Cc1csc(-n2sc3ccccc3c2=O)n1	HIV RNase H inh-1 97 | HIV RNase H inh-2 67
FC(F)C(F)(F)C(F)(F)C(F)(F)c1cc(-c2ccccc2)n[nH]1	none
C=CCn1c(Cc2cccs2)nnc1SCC(=O)Nc1cccc(OC)c1	HIV RNase H inh-1 73 | HIV RNase H inh-2 inactive
CCc1ccccc1N1C(=O)C2CC(C)=C(C)CC2C1=O (centres undefined)	none
CCCCn1c(SCC(=O)Nc2cc(NC(=O)c3ccco3)ccc2C)nc2ccccc2c1=O	HIV RNase H inh-1 55
CCCCNC(=O)CC(=O)Nc1ccccc1C(=O)O	none
COc1ccc(-n2nnnc2S(=O)(=O)CC(=O)N2CCCCC2)cc1	none
CC(=O)c1sc(N2C(=O)c3oc4ccccc4c(=O)c3C2c2ccc(C)o2)nc1C (centres undefined)	HIV RNase H inh-1 71 | HIV RNase H inh-2 inconclusive
N#CCCN1CCN(C(=S)c2ccc(-c3cccc(Cl)c3)o2)CC1	none
CCOc1cc(S(=O)(=O)N2CCN(Cc3ccccc3)CC2)ccc1Br	none
O=C(NC1CCCC1)c1ccc(CS(=O)(=O)c2ccc(Br)cc2)o1	none
CC(C)c1nc(SCC(=O)NCc2ccc3c(c2)OCO3)c2c(=O)n(C)c(=O)n(C)c2n1	none
Cn1c(=O)n(CCc2ccccc2)c(=O)c2c1nc1n2CCN1c1ccccc1	none
Cc1nonc1OCCNC(=O)C12CC3CC(CC(C3)C1)C2	none
N#CC1=C(N)N2C(=C(C#N)C13CCCCC3)SC1CCCCC12O (centres undefined)	none
O=S(=O)(Nc1nc(CN2CCOCC2)nc2sc3c(c12)CCCC3)c1cc(F)ccc1F	none
O=C(CC1CCCC1)OCn1nnc2ccccc2c1=O	none
O=C(O)C1C2C=CC(O2)C1C(=O)Nc1ccc(S(=O)(=O)N2CCc3ccccc32)cc1 (centres undefined)	none
CCOC(=O)N1CCC(N2Cc3cccc(C(=O)NCc4ccccc4OC)c3C2=O)CC1	none
Cc1cccc(C(=O)OCC(=O)Nc2ccc(N3CCCCC3)cc2)c1O	HIV RNase H inh-1 88 | HIV RNase H inh-2 53
O=C1C(Cl)=C(N2CCN(Cc3ccccc3)CC2)C(=O)N1c1ccccc1	HIV RNase H inh-1 85.2 | HIV RNase H inh-2 inactive
Cn1c(COc2ccc(Cl)cc2)nnc1SCC(=O)NC1CCCCC1	none
Cc1ccc(N2C(=O)CC3(CC4C=CC3C4)C2=O)cc1 (centres undefined)	none
